# Assay results published in PubChem BioAssay AID2073 (Sanford-Burnham Center for Chemical Genomics, 2009).
# The whole screen tested about 290,000 compounds, of which about 570 (0.2%) were called active. Another 1% or so got no clear call; they are omitted. Cut-off read from the data, not from the text of the source: active = inhibition mostly above about 51% (no sharp cut-off); inconclusive = no clear call, values can overlap the other calls; inactive = mostly below about 53%. The full list was thinned out, with actives kept by preference.
# Biological target: Voltage-dependent N-type calcium channel subunit alpha-1B (Homo sapiens) (UniProt Q00975)
# Assay: inhibitors of Mint1-CaV2.2 protein interaction, biochemical, HTRF (AID 2073)
# Conditions: at 20 µM, stronger effect = higher value
# [1] = measured here: average of repeat tests
# Chain of Voltage-dependent N-type calcium channel subunit alpha-1B (Homo sapiens) (Q00975 whole entry, looked up): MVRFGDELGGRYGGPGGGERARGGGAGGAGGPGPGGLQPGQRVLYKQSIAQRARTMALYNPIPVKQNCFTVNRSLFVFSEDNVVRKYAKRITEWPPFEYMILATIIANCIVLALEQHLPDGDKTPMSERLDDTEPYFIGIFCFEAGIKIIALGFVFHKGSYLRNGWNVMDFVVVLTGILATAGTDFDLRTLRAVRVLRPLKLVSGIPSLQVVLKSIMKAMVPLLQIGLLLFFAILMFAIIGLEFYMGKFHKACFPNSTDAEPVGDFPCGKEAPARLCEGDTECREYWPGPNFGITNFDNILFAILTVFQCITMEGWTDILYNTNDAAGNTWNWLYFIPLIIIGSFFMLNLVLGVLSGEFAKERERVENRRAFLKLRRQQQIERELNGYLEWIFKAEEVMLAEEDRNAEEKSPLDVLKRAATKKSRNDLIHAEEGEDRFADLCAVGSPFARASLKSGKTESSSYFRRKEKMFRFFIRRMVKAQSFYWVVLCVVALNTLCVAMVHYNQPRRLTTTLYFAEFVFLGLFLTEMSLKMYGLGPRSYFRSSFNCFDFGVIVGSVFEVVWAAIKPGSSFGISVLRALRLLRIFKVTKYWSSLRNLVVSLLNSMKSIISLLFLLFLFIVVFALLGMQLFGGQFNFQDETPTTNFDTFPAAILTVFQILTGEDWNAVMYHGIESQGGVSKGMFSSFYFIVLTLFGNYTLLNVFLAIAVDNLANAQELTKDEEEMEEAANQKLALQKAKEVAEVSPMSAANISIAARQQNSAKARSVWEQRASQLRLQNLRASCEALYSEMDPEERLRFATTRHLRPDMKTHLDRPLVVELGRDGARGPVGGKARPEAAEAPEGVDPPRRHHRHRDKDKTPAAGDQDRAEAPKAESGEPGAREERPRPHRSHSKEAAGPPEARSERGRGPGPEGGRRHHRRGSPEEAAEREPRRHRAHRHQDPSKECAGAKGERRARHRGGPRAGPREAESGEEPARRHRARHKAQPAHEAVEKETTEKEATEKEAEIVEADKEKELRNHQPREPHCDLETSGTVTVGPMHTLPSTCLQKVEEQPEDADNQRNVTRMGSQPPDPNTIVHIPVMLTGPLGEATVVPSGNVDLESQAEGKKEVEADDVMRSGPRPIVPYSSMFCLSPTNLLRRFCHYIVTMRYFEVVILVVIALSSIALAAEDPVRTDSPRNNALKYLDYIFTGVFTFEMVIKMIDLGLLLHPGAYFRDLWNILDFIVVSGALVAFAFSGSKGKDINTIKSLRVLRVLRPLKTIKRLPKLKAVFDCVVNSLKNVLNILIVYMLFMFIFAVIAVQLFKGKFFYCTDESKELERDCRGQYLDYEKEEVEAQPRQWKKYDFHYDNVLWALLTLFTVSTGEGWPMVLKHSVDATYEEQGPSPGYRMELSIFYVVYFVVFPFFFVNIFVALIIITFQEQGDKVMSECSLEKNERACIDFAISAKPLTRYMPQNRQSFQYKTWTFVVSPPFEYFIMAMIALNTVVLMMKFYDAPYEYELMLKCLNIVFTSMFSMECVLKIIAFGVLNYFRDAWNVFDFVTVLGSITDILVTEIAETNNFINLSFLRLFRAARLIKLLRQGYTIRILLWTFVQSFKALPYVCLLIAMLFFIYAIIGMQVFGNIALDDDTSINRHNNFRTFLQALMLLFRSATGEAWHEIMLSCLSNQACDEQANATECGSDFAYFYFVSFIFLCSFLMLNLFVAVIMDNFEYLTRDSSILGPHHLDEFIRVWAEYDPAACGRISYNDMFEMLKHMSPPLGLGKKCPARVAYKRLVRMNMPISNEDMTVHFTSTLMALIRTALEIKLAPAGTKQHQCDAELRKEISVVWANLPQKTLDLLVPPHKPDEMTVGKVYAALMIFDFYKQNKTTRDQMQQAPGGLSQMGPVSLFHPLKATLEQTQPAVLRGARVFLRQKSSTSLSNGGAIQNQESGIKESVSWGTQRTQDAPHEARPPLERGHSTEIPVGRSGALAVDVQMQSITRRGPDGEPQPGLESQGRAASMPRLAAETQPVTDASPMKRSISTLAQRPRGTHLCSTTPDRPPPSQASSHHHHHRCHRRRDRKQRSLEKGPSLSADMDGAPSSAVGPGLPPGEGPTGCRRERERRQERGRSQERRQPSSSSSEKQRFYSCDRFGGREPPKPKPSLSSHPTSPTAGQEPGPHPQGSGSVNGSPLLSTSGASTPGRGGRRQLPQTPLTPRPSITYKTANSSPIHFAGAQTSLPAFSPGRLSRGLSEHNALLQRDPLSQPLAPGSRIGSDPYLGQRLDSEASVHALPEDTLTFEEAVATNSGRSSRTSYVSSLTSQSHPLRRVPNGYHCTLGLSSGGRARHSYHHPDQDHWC
Structure (SMILES),inhibition,inhibition [1] [%]
Nc1ccccc1N=c1ssnc1Cl,4.1% (inactive),–
Cc1ccc(N2C(=O)N3[C@H](c4ccc(F)cc4)[C@@H]4C(=O)N(C5CCCCC5)C(=O)[C@@H]4[C@]3(C)C2=O)cc1,3.5% (inactive),–
COc1cccc(C(=O)Nc2ccc3c(c2)C(=O)NC3=O)c1,11.6% (inactive),–
CC(=O)c1ccc2noc(-c3cccc(F)c3)c2c1,-6.7% (inactive),–
COc1ccc(Br)cc1C1CC(=O)N2CN(Cc3ccccc3)CSC2=C1C#N (stereo not given),93.2% (active),–
COc1cc(C(=O)NCCC(=O)NCCCN2CCCCC2)cc(OC)c1OC,-4% (inactive),–
Cc1ccccc1NC(=O)c1c(C)[nH]c(=S)c(C#N)c1-c1ccco1,50.9% (active),–
CCOc1ccc(/C=N/NC(=O)CSc2n[nH]c(=O)[nH]c2=O)cc1OC,-0.5% (inactive),–
O=C(Nc1ccc(Cc2ccc(NC(=O)N3CCOCC3)cc2)cc1)N1CCOCC1,3.3% (inactive),–
COc1ccc(Nc2c(-c3ccc(OC)cc3)nc3cnccn23)cc1,-9.1% (inactive),–
CC(C)Oc1ccc(/C=C/C(=O)NCC2COc3ccccc3O2)cc1 (stereo not given),-5% (inactive),–
CSc1nc(C)cc(-n2cc(F)c(=O)[nH]c2=O)n1,-1.3% (inactive),–
Cc1ccc2nc(NC(=O)CN3CCOCC3)sc2c1,-0.6% (inactive),–
COc1cccc(C(=O)NC2CC3CCCC(C2)N3CC(=O)Nc2ccc(N(C)C)cc2)c1 (stereo not given),-12.2% (inactive),–
CC(=O)Oc1cc(O)c2c(c1)OC(c1ccc(OC(C)=O)c(OC(C)=O)c1)C(OC(C)=O)C2=O (stereo not given),8.9% (inactive),–
CC1(c2ccccc2)NC(=O)N(Cc2ccc([N+](=O)[O-])cc2)C1=O (stereo not given),-5.3% (inactive),–
CCN1C(=O)/C(=C/C=C2/Sc3ccccc3N2CCO)SC1=S,38.4% (inactive),–
COc1c(S(=O)(=O)NCCCn2ccnc2)ccc(Cl)c1Cl,-0.3% (inactive),–
O=C(NNC(=S)NC(=O)c1ccccc1)c1ccc([N+](=O)[O-])cc1,-13% (inactive),–
CC(=O)CC1(O)C(=O)Nc2ccccc21 (stereo not given),33.4% (inactive),–
O=C(CN1CCOCC1)Nc1cccc(S(=O)(=O)N2CCCCCC2)c1,-5.9% (inactive),–
COc1ccc(C(=O)Nc2ccc(Cl)cc2C(=O)NCCO)cc1,-1.8% (inactive),–
CC1=Nc2nc(N3CCCCC3)c(C#N)c3c4c(nc(c23)N1)N(c1ccc(C(C)C)cc1)C(=O)C4,54.8% (active),–
Cc1ccc(C(=O)Nc2ncc([N+](=O)[O-])s2)cc1,11.7% (inactive),–
O=c1cnnc(Nc2cccc(C(F)(F)F)c2)[nH]1,2.4% (inactive),–
CC(C)CC(=O)Nc1nnc(SCC(=O)NCc2ccc3c(c2)OCO3)s1,6% (inactive),–

Structure (SMILES),inhibition,inhibition [1] [%]
CCOC(=O)C1CCN(C(=O)CN(c2ccc3c(c2)OCCO3)S(C)(=O)=O)CC1,-9.6% (inactive),–
COc1cc(NC(=O)c2ccccc2)c(OC)cc1NC(=O)Cc1cccs1,51.4% (active),–
O=Cc1cccn1-c1cccnc1,8.9% (inactive),–
COc1ccc(N2C(=O)C(Cl)=C(N3CCCC3)C2=O)cc1,19.5% (inactive),–
Cc1c(Cl)sn(-c2ccc(Cl)cc2)c1=O,79.2% (active),–
O=c1[nH]c(C2CCCN(S(=O)(=O)c3ccc(F)cc3)C2)nc2c1nnn2Cc1ccccc1 (stereo not given),-1% (inactive),–
CCc1ccc2[nH]c(=O)c(C(c3nnnn3CC3CCCO3)N3CCCc4ccccc43)cc2c1 (stereo not given),73% (inactive),15.4
O=C(CCCn1c(=S)[nH]c2ccccc2c1=O)NC1CCCC1,-32.5% (inactive),–
CC(C)n1nc(C(=O)N2CCN(S(=O)(=O)c3cccs3)CC2)c2ccccc2c1=O,-6.3% (inactive),–
CCCCn1ccnc1C,-1.1% (inactive),–
Cc1ccc(/C=C/c2nc3ccccc3[nH]2)o1,44.8% (inactive),–
O=C(NNc1nc(-c2ccccc2)cs1)c1ccccc1,-28.9% (inactive),–
N/C(=N\C(=S)Nc1ccccc1)c1ccccc1,5.2% (inactive),–
Cc1cc(C)c(C#N)c(Nc2ccccc2Cl)n1,5.7% (inactive),–
Cc1cc(C)c2nc(-c3cccnc3)cc(C(=O)Nc3ccc(S(=O)(=O)Nc4onc(C)c4C)cc3)c2c1,31.4% (inactive),–
COc1ccc(NS(=O)(=O)c2cccc(-c3n[nH]c(=S)n3Cc3ccccc3)c2)cc1,3.7% (inactive),–
COc1ccc(-c2noc(N3CCC(C(=O)Nc4ccccc4Cl)CC3)n2)cc1,1.9% (inactive),–
COCCCN1C(=O)C(=O)/C(=C(/O)c2ccc(S(=O)(=O)N3CCCCC3)cc2)C1c1ccc(O)cc1 (stereo not given),2% (inactive),–
CCC(C(=O)NC1CC1)n1nc(C)c2c(C)n(-c3ccc(C)cc3)nc2c1=O (stereo not given),9.6% (inactive),–
O=C(N/N=C/c1ccc([N+](=O)[O-])o1)c1cc(-c2ccncc2)nc2ccccc12,20.1% (inactive),–
CNC(=S)NNC(=O)Cc1ccc(OC)c(OC)c1,-18.7% (inactive),–
CCOC(=O)c1cc2c(=O)n3ccccc3nc2n(Cc2ccco2)c1=NC(=O)c1ccc(OC)cc1,33.1% (inactive),–
C[C@H]1[C@H](C)CC[C@]2(C(=O)O)CC[C@]3(C)C(=CC[C@@H]4[C@@]5(C)CC[C@H](O)C(C)(C)[C@@H]5CC[C@]43C)[C@H]12,41.1% (inactive),–
COC(=O)c1c(NC(=O)COC(=O)c2ccc(NC(=O)CC#N)cc2)sc2c1CCCCC2,78.4% (active),–
Cc1ccc(S(=O)(=O)N(C)CC(=O)OCC(=O)N2CCCC2=O)cc1,-12.9% (inactive),–
N#CC1=C(N)SC(N)=C(C#N)C1c1ccc([N+](=O)[O-])cc1,68.2% (inactive),5

Structure (SMILES),inhibition,inhibition [1] [%]
Cc1nc2ccc(NC(=O)N(C(C)C)C(C)C)cc2s1,10.4% (inactive),–
Nc1ccc(-c2nc3ccc([N+](=O)[O-])cc3[nH]2)cc1,13.5% (inactive),–
C=CCn1c(=NC(=O)c2cc(Cl)sc2Cl)sc2cc(S(N)(=O)=O)ccc21,27.4% (inactive),–
O=C(N/N=C/c1ccc(O)cc1O)c1ccc(CN2C(=O)c3cccc4cccc2c34)cc1,69.5% (active),–
CC(C(=O)O)N1C(=O)/C(=C/C=C/c2ccco2)SC1=S (stereo not given),77.7% (active),–
Cn1c(=O)c2c(-c3ccc(C(C)(C)C)cc3)n(CC3CCCO3)cc2n(C)c1=O (stereo not given),8.1% (inactive),–
Cc1ccccc1/C=C1\SC(=S)N(/N=C/c2cc([N+](=O)[O-])ccc2O)C1=O,5.4% (inactive),–
Fc1ccc(Nc2nnc(C(F)(F)F)s2)cc1Cl,10.6% (inactive),–
CS(=O)(=O)C1=NSC2=NC(=O)/C(=C\c3cccn3-c3ccc(Cl)cc3)C(=N)N21,24.5% (inactive),–
O=c1[nH]cnc(O)c1N=Nc1ccccc1,-0.9% (inactive),–
CCCN(CCC)CCCNC(=O)C1CCN(S(=O)(=O)c2cccc3nsnc23)CC1,-0.6% (inactive),–
O=C(NCc1ccco1)c1cnc2ccccn2c1=O,0.3% (inactive),–
Nc1cc([N+](=O)[O-])ccc1O,2.9% (inactive),–
Cc1ccc(NC(=O)CCNS(=O)(=O)c2ccc3[nH]c(=O)oc3c2)c(C)c1,-0.1% (inactive),–
CC(C)CCN1C(Nc2ccccc2)=NC[C@@H]1C,2.7% (inactive),–
CN(C(=S)Nc1ccc(Oc2ccccc2)cc1)c1ccc(O)cc1,11% (inactive),–
COc1ccc(NC(=O)c2c(NC(=O)CCC(=O)O)sc3c2CCCCC3)cc1,63.8% (inactive),9.3
O=c1cc(/N=C/c2coc3cc(Br)ccc3c2=O)[nH]c(=S)[nH]1,14.4% (inactive),–
N#Cc1cnc(NOCc2ccc(Cl)cc2)nc1,9.4% (inactive),–
CCCCc1[nH]nc2c1C1(C(=O)N(CC)c3ccccc31)C(C#N)=C(N)O2 (stereo not given),-5.8% (inactive),–
Fc1cccc(Cl)c1CSc1nnc2ccccn12,4% (inactive),–
CCOc1ccc2nc(NS(=O)(=O)c3ccc(NC(C)=O)cc3)sc2c1,-0.1% (inactive),–
COc1ccc(S(=O)(=O)Nc2ccccc2Cl)cc1NC(C)=O,1.4% (inactive),–
COc1ccc(C(=O)/C=C/C(=O)N(CC(=O)NC2CCCCC2)Cc2ccccc2)c(O)c1,64.1% (active),–
Clc1ss/c(=N\c2ccccn2)c1Cl,6.4% (inactive),–
O=C(COC(=O)/C=C/c1ccco1)NCc1ccccc1,13.7% (inactive),–

Structure (SMILES),inhibition,inhibition [1] [%]
Nc1c(Cl)ncnc1N/N=C/c1ccncc1,-9.8% (inactive),–
COc1ccc(Nc2nc(-c3c(C)nc4ncccn34)cs2)cc1,55.6% (active),–
COc1cccc2c1C(=O)C=C(C)C2=O,-19.2% (inactive),–
O=C(Nc1ncc2c(n1)CC(c1ccco1)CC2=O)c1ccccc1 (stereo not given),33.5% (inactive),–
OCc1ccccc1N=c1ssnc1Cl,9.9% (inactive),–
Cn1cc([N+](=O)[O-])c(C(=O)NCc2ccco2)n1,-1.5% (inactive),–
Fc1ccccc1Nc1nc2c(s1)CCc1ccccc1-2,94.8% (active),–
O=C1OC(c2ccc(F)cc2)=C/C1=C\c1ccc(O)cc1,-0.4% (inactive),–
Brc1ccc(/C=C/C=N/Nc2nc3ccccc3s2)cc1,5.3% (inactive),–
COC(=O)c1c(NC(=O)COC(=O)c2ccc(O)cc2)sc2c1CCCCC2,5.8% (inactive),–
C=C(C)Cn1c(C2CC(=O)N(Cc3ccccc3)C2)nc2ccccc21 (stereo not given),-9.9% (inactive),–
Cc1ccn2c(Nc3ccccc3C)c(-c3ccccn3)nc2c1,15% (inactive),–
Cc1ccc(NS(=O)(=O)c2cc([N+](=O)[O-])ccc2N/N=C/c2sc(N3CCOCC3)nc2-c2ccccc2)c(C)c1,31.1% (inactive),–
O=C(O)CCCCC1CCSS1 (stereo not given),101% (active),–
Cc1ccc(N2CCN(/N=C/C=C/c3ccccc3)CC2)cc1,2.8% (inactive),–
Cc1cc(C2=NNC(=NC3CC3)SC2)c(C)n1Cc1ccco1,26.3% (inactive),–
CCOC(=O)/C(C#N)=C/c1cccc(F)c1,15.3% (inactive),–
Cc1cc2ccccn2c1C(=O)c1ccc(N/N=C/c2ccc(C(=O)O)cc2)c([N+](=O)[O-])c1,69.4% (active),–
Cc1ccc(/C=C/C(=O)NCC2COc3ccccc3O2)o1 (stereo not given),72.5% (active),–
O=C(Nc1ccc2c(c1)OCO2)C1CC(=O)N(c2cccc(Cl)c2)C1 (stereo not given),-1.9% (inactive),–
Cc1cc(C)cc(NC(=S)NCc2cccnc2)c1,-3.3% (inactive),–
CSc1cccc(NC(=O)c2cc(S(=O)(=O)N3CCCC3)cn2C)c1,8.5% (inactive),–
O=C(COC(=O)c1cc(-c2ccco2)nc2ccccc12)NCc1ccccc1,25.4% (inactive),–
CC(C)CC(=O)N1CC(C)N(C(=O)CC(C)C)CC1C (stereo not given),4.2% (inactive),–
